Each structure is given as a SMILES string. Where “and” joins values, the source holds several entries; their conditions need not be identical. Equal entries are not always repeated. Results filed as inconclusive are left out. Calls of active or inactive are those of the source. The call rests on the fitted dose curve; in most records, active means well fitted activation curve with a large enough effect in the repeat runs; inconclusive means weak or mixed curves; inactive means flat fitted curve, though single readings scatter.
On the % scale 0 is the no-effect control and ±100 the full control effect; potency means the concentration at half of the fitted maximal effect.

This experiment is described as follows: A CellTox Green Cytotoxicity Assay to monitor cytotoxicity in HEK293 cells - 40 hour (AID 1224871). Further: nearly all actives have a fitted effect of over 45% in size. The following applies: CellTox Green fluorescence; series mostly up to 76.8 µM; cytotoxicity increase: at the top concentration. The text has this: National Center for Advancing Translational Sciences [NCATS]
NIH Chemical Genomics Center [NCGC]
U.S. Environmental Protection Agency [EPA]
National Institutes of Environmental Health Sciences [NIEHS]
National Toxicology Program [NTP]
Cell-based models are critical for drug discovery. Determining the natural cytotoxic effects resulting from test compounds is an essential research activity. A CellTox Green Cytotoxicity Assay to monitor cytotoxicity in real time of continues cell culture during 40 hours of the compound treatment was used to screen Tox21 10K library compounds in Hek293 cells. CellTox Green Cytotoxicity Assay is a nonlytic, homogeneous, biofluorescent method to measure cytotoxicity in cell culture after experimental manipulation. The assay system uses a proprietary asymmetric cyanine dye that is excluded from viable cells but preferentially stains the dead cell's DNA. […] Viable cells produce no appreciable increases in fluorescence. Therefore, the fluorescence signal produced by the binding interaction with dead cell DNA is proportional to cytotoxicity.
The mixture of Hek293 cell suspension and reagents were dispensed at 600cells/6 ul/well in 1536-well tissue culture treated black solid bottom plates using a Multidrop dispenser. After the assay plates were incubated at a 37 C/5% CO2 incubator for 5 hours, 23 nL of compounds dissolved in DMSO, positive and negative controls was transferred to the assay plate by a pintool work station. The plates were incubated at 37 C for 40 hours. The fluorescence intensity were measured at 0h, 8h, 16h, 24h, 32h and 40h time points using ViewLux plate reader during compound treatment.
Consider `COc1cc(OC)c(OC)cc1C=O`, for which the “cytotoxicity increase” value is -11.5% (inactive).
Same read-out and setting: in the case of `CCN(CC)C(=O)Cl` it was 5.57% (inactive).
For the compound `CC1COC(Cn2cncn2)(c2ccc(Oc3ccc(Cl)cc3)cc2Cl)O1` (stereo not drawn), the Potency is 49 µM (active).
Turning to `CN1CSC(=S)N(C)C1`, the Potency is 6.88 µM (active) and 12.3 µM (active).
As to `COc1ccc(C(c2ccc(OC)cc2)C(Cl)(Cl)Cl)cc1`, the “cytotoxicity increase” value is 12.2% (inactive).
As to `Cc1ccc2nc3sc(=O)sc3nc2c1`, the cytotoxicity increase was -10.2% [at 15.8 µM] (inactive).
Regarding `O=S(=O)(C(Cl)(Cl)Cl)C(Cl)(Cl)Cl`, the Potency is 17.4 µM (active).
Same read-out and setting: to `CO/C=C(/C(=O)OC)c1ccccc1Oc1cc(Oc2ccccc2C#N)ncn1` belongs 4.9 µM (active); to `c1ccc2c(c1)Sc1ccccc1N2CC1CN2CCC1CC2` (stereo not drawn), 26.8 µM (active).
In the case of `Clc1ccccc1-c1ccccc1Cl`, the Potency is 31.4 µM (active).
For `OC(Cc1ccccc1Cl)(Cn1[nH]cnc1=S)C1(Cl)CC1` (stereo not drawn), the “cytotoxicity increase” value is -35.9% (inactive).
Regarding `O=C(c1ccccc1)C(Cl)Cl`, the Potency was 34.7 µM (active).
As for `Cc1nnc2n1-c1sc(CCc3ccc(CC(C)C)cc3)cc1C(c1ccccc1Cl)=NC2C` (stereo not drawn), the Potency is 23.9 µM (active).
Consider `N#Cc1cc([N+](=O)[O-])ccc1N`, for which the “cytotoxicity increase” value was -2.37% (inactive).
`C[C@]12CC[C@@H](O)C[C@@H]1CC[C@@H]1[C@@H]2CC[C@]2(C)C(=O)CC[C@@H]12`: the Potency was 49 µM (active).
The same measure, in the same setting: to `CCOC(=O)C(O)(c1ccc(Cl)cc1)c1ccc(Cl)cc1` belongs 44.1 µM (active).
On to `Oc1c(I)cc(I)cc1I`, for which the “cytotoxicity increase” value is -0.627% (inactive).
As for `O=[N+]([O-])c1c(Cl)c(Cl)cc(Cl)c1Cl`, the Potency is 49 µM (active).
Same read-out and setting: to `Nc1ccc([N+](=O)[O-])cc1` belongs 38.9 µM (active).
`O=C1C(I)=CC(=C(c2cc(I)c(O)c(I)c2)c2ccccc2C(=O)O)C=C1I`: the “cytotoxicity increase” value is -1.79% [at 35.3 µM] (inactive).
Take `ClC1=C(Cl)[C@]2(Cl)[C@@H]3[C@@H](Cl)[C@H]4O[C@H]4[C@@H]3C1(Cl)C2(Cl)Cl`: the Potency was 54.9 µM (active).
Still for that read-out and setting: to `OCC(c1ccc(Cl)cc1)c1ccc(Cl)cc1` belongs 43.6 µM (active); to `Cc1ccc(N(SC(F)(Cl)Cl)S(=O)(=O)N(C)C)cc1`, 4.9 µM (active).

The values are drawn from PubChem BioAssay (Tox21).
